According to the supplement of paper PMC6897291:

Tested on: RIVA
Test: growth inhibition by drug alone (1 - RLU/untreated control) (fraction); higher = stronger inhibition
Settings: 177Lu-lilotomab satetraxetan 0 ug/ml
Procedure: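 RIVA (RI-1) ABC-DLBCL cells were pretreated or not for 18 h with 0.5 ug/ml 177Lu-lilotomab satetraxetan (600 MBq/mg), washed and seeded (3000 cells/well) on 384-well plates pre-printed with the Selleck Cambridge Cancer Compound library. Viability was read by RealTime-Glo luminescence on days 3-6 after seeding. Effect = 1 - RLU/mean RLU of the 48 untreated no-drug control wells per plate; Bliss score = (M-E)/(1-Fa).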

SMILES | growth inhibition by drug alone (10 nM, time (day): 3) | growth inhibition by drug alone (10 nM, time (day): 4) | growth inhibition by drug alone (10 nM, time (day): 5) | growth inhibition by drug alone (10 nM, time (day): 6) | growth inhibition by drug alone (100 nM, time (day): 3) | growth inhibition by drug alone (100 nM, time (day): 4) | growth inhibition by drug alone (100 nM, time (day): 5) | growth inhibition by drug alone (100 nM, time (day): 6)
CN(C)C/C=C/C(=O)Nc1cc2c(Nc3ccc(F)c(Cl)c3)ncnc2cc1O[C@H]1CCOC1 [Afatinib (BIBW2992)] | 0.0532 | -0.016 | -0.0806 | -0.333 | -0.091 | -0.147 | -0.146 | -0.262
CCN(CC)C(=S)SSC(=S)N(CC)CC [Disulfiram (Antabuse)] | -0.0278 | -0.1 | -0.147 | -0.282 | -0.227 | -0.194 | -0.203 | -0.423
C=CC(=O)Nc1cccc(Oc2nc(Nc3ccc(N4CCN(C)CC4)cc3OC)ncc2Cl)c1 | -0.189 | -0.196 | -0.216 | -0.258 | -0.151 | -0.238 | -0.251 | -0.328
Cc1ccc([N+](=O)[O-])cc1S(=O)(=O)N(C)/N=C/c1cnc2ccc(Br)cn12 | 0.193 | 0.193 | 0.103 | -0.15 | 0.507 | 0.599 | 0.585 | 0.539
CCN(CC)CCCC(C)Nc1nc(C)cc(Nc2ccc3nc(C)cc(N)c3c2)n1 (stereo not given) | -0.0541 | -0.0225 | -0.0658 | -0.279 | -0.31 | -0.199 | -0.249 | -0.391
